AC50 and outcome data for 17 molecules are collected here from PubChem BioAssay (EPA / NIEHS).

The source made the active and inactive calls. Rule for the calls: active = hit-call score of the fitted dose curve at least 0.9, where 1 is the maximum; inactive = score below 0.9.

Test system in the first experiment: not listed separately
As to the kind of experiment: CCTE_Deisenroth_DEVTOX-GLR_Pluri_CellCount: Viability Assessment in CCTE's DevTox GLR-Pluri Assay Evaluation of Total Cell Counts, Deisenroth Lab (AID 2284430). In short, it runs like this:
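RUES2-GLR human pluripotent cells, seeded 24 h, then differentiated 48 h with two chemical exposures 24 h apart; 10-point series 1 nM - 200 uM. Fixed, nuclear-stained, imaged (5 fields/well); nuclei count as % change vs 0.2% DMSO.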
As to `COc1ccc2c(c1)c(CC(=O)O)c(C)n2C(=O)c1ccc(Cl)cc1`, the AC50 was 4.99 µM (active).
Turning to `CC(=O)Oc1ccccc1C(=O)O`, the call was inactive.
As to `O=c1[nH]cc(F)c(=O)[nH]1`, the AC50 is 8.12 µM (active).
Still for that read-out and setting: then `CC1=C(/C=C/C(C)=C/C=C/C(C)=C/CO)C(C)(C)CCC1`, with 29.4 µM (active); and `COc1cccc2c1C(=O)c1c(O)c3c(c(O)c1C2=O)C[C@@](O)(C(=O)CO)C[C@@H]3O[C@H]1C[C@H](N)[C@H](O)[C@H](C)O1`, with 0.00758 µM (active).
Regarding `CCCc1cc(=O)[nH]c(=S)[nH]1`, the call was inactive.

The test system of the next experiment is TTR (gene 7276). As to the kind of experiment: CCTE_GLTED_hTTR_0.125uM: CCTE's human Transthyretin (hTTR) Inhibition Assay, with 0.125uM TTR, Great Lakes Toxicology and Ecology Division (GLTED) Lab (AID 2284431).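 Note: hits lower the fluorescence signal relative to DMSO baseline.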 In short, it runs like this:
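TTR 0.125uM + test chemical, 2 h; ANSA probe displacement; ex 380/em 475 fluorescence; signal loss vs DMSO control.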
In the case of `CCCCC(CC)COC(=O)CC(C(=O)OCC(CC)CCCC)S(=O)(=O)O` (stereo not drawn), the AC50 was 1.62 µM (active).
For the molecule `COc1ccc2c(c1)c(CC(=O)O)c(C)n2C(=O)c1ccc(Cl)cc1`, the AC50 was 1.93 µM (active).
Still for that read-out and setting: then `Cc1cccc(C)c1O`, with 33.4 µM (active); and `Cc1c(C(=O)O)c(O)cc2c1C(=O)c1c(O)c([C@@H]3O[C@H](CO)[C@@H](O)[C@H](O)[C@H]3O)c(O)c(O)c1C2=O`, with 10.1 µM (active); and `CC=Cc1ccc(O)c(OC)c1`, with 13.6 µM (active).
Still for that read-out and setting: the result for `C=CCc1ccc(O)c(OC)c1` reads 26.1 µM (active).
In the case of `C[C@]12C=CC(=O)C=C1CC[C@@H]1[C@@H]2C(=O)C[C@@]2(C)[C@H]1CC[C@]2(O)C(=O)CO`, the result was inactive.
As for `Cc1cccc(Nc2cc(Cl)nc(SCC(=O)O)n2)c1C`, the half-maximal activity concentration (AC50) was 3.12 µM (active).
Still for that read-out and setting: the result for `Cc1ccc(C)c(O)c1C` reads 21.9 µM (active); that for `Oc1ccc2ccccc2c1N=Nc1ccccc1`, 1.37 µM (active); that for `COc1cc(S(=O)(=O)O)c(C)cc1N=Nc1c(O)ccc2cc(S(=O)(=O)O)ccc12`, 30.8 µM (active).
Still for that read-out and setting: then `Cc1cc(NC(=O)C(=O)O)cc(C)c1Oc1ccc(O)c2c1CCC2`, with 0.344 µM (active).

As usually defined, the AC50 is the concentration at which the activity in the assay is half-maximal.
